The supplement of paper PMC9694430

What follows are molecules tested on LOC_OS05G28520-cb001 (assay: thermal shift delta Tm vs DMSO control; higher = stronger stabilization (binding)). Conditions: 12.5 µM; protein concentration 2 µM.
How it was run: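 Compounds dissolved in DMSO were added to purified rice kinase domain constructs, which had been expressed in E. coli, for differential scanning fluorimetry. Each well held 19.5 μl of 2 μM kinase in 100 mM potassium phosphate pH 7.5, 150 mM NaCl, 10% glycerol and 5 × SYPRO Orange. Fluorescence was followed from 25°C to 95°C at a rate of 0.05°C/s. Shifts in Boltzmann-fitted melting temperature are triplicate means relative to DMSO-only protein.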

Row | SMILES | thermal shift delta Tm
1 | O=C1NC(=O)C(c2ccccc2[N+](=O)[O-])=C1Nc1ccc(O)c(Cl)c1 | 1.12 °C
2 | CCOc1cc2ncc(C#N)c(Nc3ccc(OCc4ccccn4)c(Cl)c3)c2cc1NC(=O)/C=C/CN(C)C [Neratinib (HKI-272)] | 0.73 °C
3 | CCCS(=O)(=O)Nc1ccc(F)c(C(=O)c2c[nH]c3ncc(-c4ccc(Cl)cc4)cc23)c1F [Vemurafenib (PLX4032, RG7204)] | 1.63 °C
4 | Cc1cn(-c2cc(NC(=O)c3ccc(C)c(Nc4nccc(-c5cnccn5)n4)c3)cc(C(F)(F)F)c2)cn1 [Radotinib] | 0.56 °C
5 | OC(c1cc(-c2ccc(Cl)cc2)nc2ccccc12)C1CCCCN1 (configuration not stated) [Vacquinol-1] | 0.66 °C
6 | Cc1cc(CS(=O)(=O)c2ccccc2)cc(OCc2ccc(CN3CCC[C@@H]3CO)cc2)c1 | 0.56 °C
7 | Clc1ccc(Nc2nnc(Cc3ccncc3)c3ccccc23)cc1 [Vatalanib (PTK787) 2HCl] | -0.19 °C
8 | CN1CCN(c2ccc(Nc3cc(-c4cccc(-n5ccc6cc(C7CC7)cc(F)c6c5=O)c4CO)cn(C)c3=O)nc2)CC1 | 0.6 °C
9 | O=C1NC(=O)[C@@H](c2cn3c4c(cccc24)CCC3)[C@@H]1c1c[nH]c2ccccc12 [Tivantinib (ARQ 197)] | 0.49 °C
10 | COc1cc(-c2cc(-c3ccc(N4CCNCC4)cc3)cnc2C)cc(OC)c1OC | 0.5 °C
11 | Cn1ncc(Cl)c1-c1cc(C(=O)N[C@H](CN)Cc2ccc(F)c(F)c2)oc1Cl | 1.26 °C
12 | C[C@H](Nc1ncnc2nc[nH]c12)c1cc2cccc(Cl)c2c(=O)n1-c1ccccc1 [Duvelisib (IPI-145, INK1197)] | 0.82 °C
